Data from PubChem BioAssay (EPA / NIEHS).
Records with an inconclusive call do not appear. Some structures have more than one record in an assay (separate samples or runs), and their calls can disagree. Active and inactive are the calls of the source. The calls were made as follows: active = hit-call score of the fitted dose curve at least 0.9, where 1 is the maximum; inconclusive = response in the unintended direction; inactive = score below 0.9.

Each compound was assayed against Oxysterols receptor LXR-beta (Homo sapiens) (UniProt P55055) (assay: ATG_LXRb_TRANS: Attagene TRANS-FACTORIAL HepG2 Assay for human Liver X Receptor beta (LXRb) (AID 2282981)). Details: HepG2 Attagene TRANS GAL4-LXRb reporter, mRNA.
Procedure: ATG_TRANS is a cell-based, multiplexed-readout assay that uses HepG2, a human liver cell line, with measurements taken at 24 hours after chemical dosing in a 24-well plate.ATG_LXRb_TRANS is one of 30 assay component(s) measured or calculated from the ATG_TRANS assay. It is designed to make measurements of mRNA induction, a form of inducible reporter, as detected with fluorescence intensity signals by Reverse transcription polymerase chain reaction (RT-PCR) and Capillary electrophoresis technology.Data from the assay component ATG_LXRb_TRANS was analyzed into 1 assay endpoint. This assay endpoint, ATG_LXRb_TRANS, was analyzed in the positive analysis fitting direction relative to DMSO as the negative control and baseline of activity. Using a type of inducible reporter, measures of mRNA for gain-of-signal activity can be used to understand the reporter gene at the transcription factor-level as they relate to the gene NR1H2. Furthermore, this assay endpoint can be referred to as a primary readout, because this assay has produced multiple assay endpoints where this one serves a reporter gene function. To generalize the intended target to other relatable targets, this assay endpoint is annotated to the nuclear receptor intended target family, where the subfamily is non-steroidal.
Human liver HepG2 cells are transiently transfected with multiple reporter transcription units (MRTUs) in 6-well plates using FuGene 6 reagent (Roche; 3 ml FuGene/1 mg DNA). The MRTU constructs are regulated by a cis-regulating element (promoter). […] A major difference between the CIS and TRANS system is that in CIS activities of endogenous TFs are measured, whereas the TRANS assay evaluates changes in activities of exogenous, chimeric NR-Gal4 proteins. […] At the end of 24 hour incubation, total RNA was isolated using TriZol reagent (Invitrogen). The isolated RNA is then reverse-transcribed using oligo(dT) primer and Mo-MLV reverse transcriptase (Invitrogen) with DNAse I (Ambion) treatment for 30 min. The one-tenth of the produced cDNA was amplified by PCR using Taq DNA polymerase (Invitrogen) and two reporter sequence-specific primers. The PCR products were fluorescently labeled by primer extension with 6-arboxyfluorescein (6-FAM) 5'-labeled reporter sequence-specific primer (2 min at 95 C, 20 s at 68 C and 10 min at 72 C) and these products were digested with 5U of HpaI (New England Biolabs) for 2h at 37 C. The fragments were purified using Qiaquick PCR columns (Qiagen), analyzed on an ABI 3130xL genetic analyzer (Applied Biosystems) with peak positions identified by using a set of X-rhodamine (ROX)-labeled MapMarker1000 molecular weight standards (BioVentures). The raw capillary electrophoresis data was processed using Attagraph software (Attagene).

Oxysterols receptor LXR-beta (Homo sapiens), sequence (P55055 whole entry, looked up, the tested form may be a part): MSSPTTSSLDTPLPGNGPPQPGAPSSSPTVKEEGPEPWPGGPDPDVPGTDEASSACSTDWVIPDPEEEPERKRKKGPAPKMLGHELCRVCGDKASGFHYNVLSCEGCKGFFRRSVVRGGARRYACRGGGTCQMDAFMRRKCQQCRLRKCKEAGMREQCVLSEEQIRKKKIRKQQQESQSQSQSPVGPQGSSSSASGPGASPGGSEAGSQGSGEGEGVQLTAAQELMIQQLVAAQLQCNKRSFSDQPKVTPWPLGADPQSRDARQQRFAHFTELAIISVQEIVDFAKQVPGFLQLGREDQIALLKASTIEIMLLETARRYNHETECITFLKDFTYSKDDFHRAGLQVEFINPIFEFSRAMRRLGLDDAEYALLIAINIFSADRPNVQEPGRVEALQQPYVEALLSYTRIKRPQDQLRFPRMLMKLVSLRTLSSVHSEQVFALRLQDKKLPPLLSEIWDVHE

Row | Compound | outcome | AC50
1 | CCCCOC(=O)[C@@H](C)Oc1ccc(Oc2ccc(C(F)(F)F)cn2)cc1 | inactive | 
2 | COC(=O)c1ccccc1C(=O)O | inactive | 
3 | O=C(c1ccccc1)C1CCCCC1 | inactive | 
4 | CN(C)C(=O)Nc1ccc(Cl)c(Cl)c1 | inactive | 
5 | CCCCC(CC)CN1C(=O)C2C3C=CC(C3)C2C1=O (stereo not given) | inactive | 
6 | N[C@@H](Cc1cc(I)c(Oc2ccc(O)c(I)c2)c(I)c1)C(=O)O | inactive | 
7 | OB(O)O | inactive | 
8 | CCCCC(CC)COC(=O)c1ccccc1C(=O)O (stereo not given) | inactive | 
9 | CC(C)CCCCCCc1ccc(O)cc1 | inactive | 51.1 µM (active)
10 | COC(=O)c1cccc(C)c1S(=O)(=O)NC(=O)Nc1nc(OCC(F)(F)F)nc(N(C)C)n1 | inactive | 
11 | CC1(C)C(C=C(Cl)Cl)C1C(=O)OCc1cccc(Oc2ccccc2)c1 (stereo not given) | inactive | 
12 | C#CCOC(=O)[C@@H](C)Oc1ccc(Oc2ncc(Cl)cc2F)cc1 |  | 1.16 µM (active)
13 | CCOC(=O)C(C)Oc1ccc(Oc2nc3ccc(Cl)cc3o2)cc1 (stereo not given) | inactive | 
14 | CCNc1nc(N)nc(Cl)n1 | inactive | 
15 | O=C(Nc1ccc([N+](=O)[O-])cc1Cl)c1cc(Cl)ccc1O | inactive | 
16 | CSC(=O)c1cccc2nnsc12 | inactive | 
17 | COC(=O)c1c(Cl)nn(C)c1S(=O)(=O)NC(=O)Nc1nc(OC)cc(OC)n1 | inactive | 
18 | Oc1ccc(C(c2ccc(O)cc2)C(Cl)(Cl)Cl)cc1 | inactive | 
19 | O=C(O)C1(C(=O)Nc2ccc(Cl)cc2Cl)CC1 | inactive | 

Row | Compound | outcome | AC50
20 | CC(=O)S[C@@H]1CC2=CC(=O)CC[C@]2(C)[C@H]2CC[C@@]3(C)[C@@H](CC[C@@]34CCC(=O)O4)[C@H]12 | inactive | 
21 | COC(=O)c1ccccc1S(=O)(=O)NC(=O)Nc1nc(OC(F)F)cc(OC(F)F)n1 | inactive | 
22 | COc1nc(C)nc(NC(=O)NS(=O)(=O)c2ccccc2OCCCl)n1 | inactive | 25.6 µM (active)
23 | N#CSCSc1nc2ccccc2s1 | inactive | 
24 | CCOC(=O)NCCOc1ccc(Oc2ccccc2)cc1 | inactive | 
25 | CCC(O)=C1C(=O)CC(C(=O)O)CC1=O (stereo not given) | inactive | 
27 | c1ccc2[nH]c(-c3cscn3)nc2c1 | inactive | 
28 | COCCO | inactive | 
29 | Cc1nn(C)c(Oc2ccccc2)c1C=NOCc1ccc(C(=O)OC(C)(C)C)cc1 |  | 1.88 µM (active)
30 | CC(C)(C)[C@@H](O)[C@@H](Cc1ccc(Cl)cc1)n1cncn1 | inactive | 
31 | COC(=O)c1ccc(CNS(C)(=O)=O)cc1S(=O)(=O)NC(=O)Nc1nc(OC)cc(OC)n1 | inactive | 
32 | CCOC(=O)COc1cc(-n2ncc(C(F)(F)F)c(C)c2=O)c(F)cc1Cl | inactive | 
33 | C[C@]12CC[C@@H]3c4ccc(O)cc4C[C@@H](CCCCCCCCCS(=O)CCCC(F)(F)C(F)(F)F)[C@H]3[C@@H]1CC[C@@H]2O (stereo not given in full) | inactive | 
34 | CCOC(=O)[C@H](C)Oc1ccc(Oc2nc3ccc(Cl)cc3o2)cc1 |  | 50 µM (active)
35 | CCCOC(=O)c1ccc(C(=O)OCCC)nc1 | inactive | 
36 | COC(=O)CSc1cc(N=c2sc(=O)n3n2CCCC3)c(F)cc1Cl | inactive | 
37 | C[C@]12C[C@H](O)[C@H]3[C@@H](CCC4=CC(=O)CC[C@@]43C)[C@@H]1CC[C@@H]2C(=O)CO | inactive | 
38 | CCCOC(=O)NCCCN(C)C | inactive | 
